# Experimental data reported in publication PMC5540273 (PLoS ONE, 2017).
# Test system: ZAK
# Details: concentration: 1 μM,replicates: in singlicate; n = 1
# 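Further: KINOMEscan kinase panel screen.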
row,Compound,%Inh [%]
1,CNC(=O)c1ccccc1Nc1nc(Nc2cccc(CS(C)(=O)=O)c2)ncc1C.O=CO [GSK1520489],0
2,Cn1ccc2ncnc(Oc3ccc(NC(=O)Nc4cncc(C(F)(F)F)c4)c(Cl)c3)c21,0
3,Cc1cccc(-c2nc(Nc3ccncc3)c3sccc3n2)n1 [GW869641],27

# Test system: ZAP70
# Details: concentration: 1 μM,replicates: in singlicate; n = 1
row,Compound,%Inh [%]
1,CSc1nccc(-c2c(-c3ccc(F)cc3)ncn2CCCN2CCOCC2)n1.Cl [SB-217146],8
2,C[C@@H]1CNc2c(sc3ccc4nc(-c5ccncc5)ccc4c23)C(=O)N1,0
3,CCOC(=O)N1CCC(n2cnc(-c3ccc(F)cc3)c2-c2ccnc(N)n2)CC1 [SB-219952],14
4,CN1CCN(CCCNc2nccc(-c3c(-c4ccc(F)cc4)nn4cc(C(N)=O)ccc34)n2)CC1 [GW622475],0
5,COc1cc(Nc2nccc(N3CCC(NC(=O)c4cccc(C#N)c4)C3)n2)cc(OC)c1OC (centres unmarked) [GSK1379751],45
6,O=C1NCCc2[nH]c(-c3ccncc3)cc21,0
7,O=C(Nc1cccc(C(F)(F)F)c1)c1cccc(Oc2ccc3nccn3n2)c1,15
8,CCN1CCN(CCCC(=O)Nc2n[nH]c3nc(-c4ccc(O)cc4)c(Br)cc23)CC1 [SB-731579],0
9,Cc1n[nH]c2cc(Nc3ccnc(Nc4cccc(CN5CCOCC5)c4)n3)ccc12 [GW682569],17
10,Cl.Cl.NC[C@H](CC1CCCCC1)NC(=O)c1ccc(-c2ccnc3[nH]ccc23)s1 [GSK1581428],0
11,Cc1ccc(Nc2ccnc(Nc3ccc4c(c3)CS(=O)(=O)C4)n2)cc1O.Cl [GW579362],37
12,CCNCC(Cc1ccccc1)NC(=O)c1cc(Br)c(-c2ccnc3[nH]ccc23)s1.Cl.Cl (centres unmarked) [GSK1383280],0
13,Cn1ccc2ncnc(Oc3ccc(NC(=O)Nc4cccc(C(F)(F)F)c4)c(F)c3)c21,1
14,CCCC(=O)Nc1n[nH]c2ncccc12 [SB-601436],0
15,Cn1ccc2ncnc(Oc3ccc(NC(=O)Nc4ccnc(C(F)(F)F)c4)c(Cl)c3)c21,0
16,CCn1c(-c2nonc2N)nc2cncc(Br)c21 [SB-738004],9

row,Compound,%Inh [%]
1,Cc1nnc(-c2ccc3occ(-c4ccc(S(C)=O)cc4)c3n2)o1 (centres unmarked),0
2,C[C@@H]1CCN(C(=O)N2CCCC2)C[C@@H]1N(C)c1ncnc2[nH]ccc12,0
3,CC(=O)Nc1ccc(-c2cc3ncnc(SCC(=O)O)c3s2)cc1,2
4,CC(C)c1nc(-c2cccc(NS(=O)(=O)c3ccccc3)c2)c(-c2ccnc(Nc3ccc4c(c3)CN(C)CC4)n2)s1 [GSK1649598],7
5,CC(C)S(=O)(=O)N1CCN(Cc2ccc3c(c2)nc(NC(=O)c2ccsc2)n3C[C@H](O)c2ccccc2)CC1 [GW635815],0
6,Cn1ccc2ncnc(Oc3ccc(NC(=O)Nc4cc(C(C)(C)C)on4)c(Cl)c3)c21,0
7,CS(=O)(=O)c1cccc(CNc2nc(Nc3ccc4c(c3)[C@@H]3C[C@@H]4CNC3=O)ncc2C(F)(F)F)c1,58
8,CC(=O)c1c(-c2ccncc2)[nH]c(-c2ccncc2)c1C [GW493036],48
9,Cc1cccc2c(-c3ccncc3)c(-c3ccc(F)cc3)nn12.Cl [GW461487],5
10,CN(c1ccc2c(c1)nc(NCc1ccc(F)cc1)n2C)c1ccnc(Nc2ccc(CS(C)(=O)=O)cc2)n1.Cl [GW813244],13
11,COC(=O)c1cccc(NC(=O)NC2CCN(c3ccnc(NCc4ccc(F)cc4)n3)CC2)c1 [GSK1379860],0
12,COc1cc2c(Nc3ccc(NC(=O)c4ccccc4)cc3)ncnc2cc1OCCCN1CCOCC1 [GSK301329],0
13,Nc1nccc(-c2ccc3c(N)n[nH]c3c2)n1 [GSK1034945],0
14,COc1ccc(Nc2nccc(N3CCC(NC(=O)c4cccc(C#N)c4)C3)n2)cc1 (centres unmarked) [GSK1379730],0
15,N#Cc1cccc(C(=O)NC2CCN(c3ccnc(Nc4ccc(F)cc4)n3)C2)c1 (centres unmarked) [GSK1379708],0
16,CN1CCN(CCNc2nc3cc(Oc4ccc(NC(=O)Nc5cc(C(F)(F)F)ccc5F)cc4)ccc3[nH]2)CC1.Cl.Cl [GW768504],12
